The list is not random: actives were taken first. Their share in the collection is about 11%.
Pf growth 96h = Primary qHTS for delayed death inhibitors of the malarial parasite plastid, 96 hour incubation; Potency, µM (doses to about 28.7 µM), for the others: at the top dose activity change, negative = inhibition, hits mostly inhibitors; P. falciparum luciferase reporter growth, 96 h; hit rate 6.9% among 320,000; AID 504834, 2011; further: on the % scale 0 is the no-effect control and ±100 the full control effect
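P. falciparum expressing integrated firefly luciferase grown in erythrocytes (2% hematocrit, 0.05% parasitemia final) with compounds for 96 hours at 37 C, 5% CO2. Growth inhibition read as loss of luminescence after adding luciferase detection reagent.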
AMA1-RON2 inh = qHTS for Inhibitors of AMA1-RON; Towards Development of Antimalarial Drug Lead: Primary Screen; AlphaScreen AMA1-biotinylated RON2 peptide binding; hit rate 0.2% among 360,000; AID 720542, 2013; Potency, µM (titrated, usually from 58.2 µM), without a hit: at the top dose activity change, negative = inhibition, hits mostly inhibitors; Plasmodium falciparum AMA1 (3D7) - RON2 peptide interaction;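 further: 0% = vehicle wells and -100% = peptide control; nearly all actives have a fitted effect of over 45% in size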
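AMA1 (3D7) with his tag at 25 nM final met compounds first, then biotinylated RON2 peptide at 25 nM; detection used donor plus acceptor beads, 10 µg/mL apiece, read by AlphaScreen after 30 min at room temperature.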
NS1 function inh = qHTS Assay for Inhibitors of Influenza NS1 Protein Function | Potency, µM (highest dose often 46.1 µM), for inactives: at the top dose activity, positive = more growth | hit rate 0.4% among 270,000 | AID 2326, 2010; calls by dose curve; further: actives are rising curves; nearly all actives have a fitted effect of over 50% in size
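In this qHTS, NS1 from influenza A is expressed in budding yeast, where it slows growth. Cells are switched from glucose to 2% galactose medium (pH 6.0, -URA), treated with compound, and growth recovery is read at OD600.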
Pf growth 48h = Primary qHTS for delayed death inhibitors of the malarial parasite plastid, 48 hour incubation; P. falciparum luciferase growth in erythrocytes, 48 h; Potency, µM (highest dose often 28.7 µM), for inactives: at the highest dose activity change, negative = inhibition, hits mostly inhibitors; hit rate 5.9% among 310,000; further: on the % scale 0 is the no-effect control and ±100 the full control effect
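Luciferase-expressing P. falciparum in infected erythrocytes (2% hematocrit, 0.1% parasitemia final) in RPMI 1640/0.5% Albumax were exposed to compound for 48 hours at 37 C, 5% CO2; growth read as luminescence.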
Sm TGR inh = qHTS Assay for the Inhibitors of Schistosoma Mansoni Peroxiredoxins; Schistosoma mansoni thioredoxin glutathione reductase (TGR), Q962Y6; purified TGR, DTNB reduction, TNB absorbance 405 nm; Potency, µM (titrated, usually from 114 µM), for inactives: at the top dose activity change, negative = inhibition, usual class: inhibitors; hit rate 3% among 360,000; AID 485364, 2010; further: on the % scale 0 is the no-effect control and ±100 the full control effect; nearly all actives have a fitted effect of over 60% in size
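First, TGR (20 nM dispensed) and NADPH were mixed with compound. Second, a 15 min room-temperature incubation followed. Third, further NADPH and then DTNB were added to start the reaction. Finally, TNB absorbance was monitored kinetically.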
Numbers without * were called inactive; [ ] = another dose, or the depositor's remark. Unless noted, the call rests on the fitted dose curve; in most records, active means well fitted curve in the direction sought with a large enough effect; inconclusive means small, poorly fitted or top-dose-only effect, or another doubt; inactive means no such curve, though single readings can be large; an effect the other way counts as inactive or inconclusive. Potency means the concentration at half of the fitted maximal effect.

What do the screens show for `Cc1ccc(-n2c(N)c(-c3nc4ccccc4n3C)sc2=S)cc1`?
Pf growth 96h: 18%; AMA1-RON2 inh: 57%; NS1 function inh: -94%; Pf growth 48h: 1.5µM*; Sm TGR inh: -22%

How did CCc1ccc(CN2CCC(CO)(CC3CCCCO3)CC2)o1 (centres undefined) do in these assays?
Pf growth 96h: 13%; AMA1-RON2 inh: 6%; NS1 function inh: 3%; Pf growth 48h: 3%; Sm TGR inh: 0%

How did CCC1CCCCN1CC(O)Cn1c2ccccc2n2c(=O)cc(C)c(C#N)c12 (centres undefined) do in these assays?
Pf growth 96h: 4.7µM*; AMA1-RON2 inh: 17%; NS1 function inh: 9%; Pf growth 48h: inconclusive; Sm TGR inh: 7%

How did Cc1ccc(CCNC(=O)C(C)n2nc(C)c3c(C)n(-c4ccc(C)cc4)nc3c2=O)cc1 (centres undefined) do in these assays?
Sm TGR inh: -1%

How did CCNC(=O)C1(C)CCN(C(=O)c2ccc(N(C)C)cc2)C1 (centres undefined) do in these assays?
AMA1-RON2 inh: 12%

Results for CCOC(=O)c1ccc(NC(=O)C2COc3ccccc3O2)cc1 (centres undefined) ?
Pf growth 96h: inconclusive; AMA1-RON2 inh: -11%; NS1 function inh: -51%; Pf growth 48h: 51%; Sm TGR inh: 9%

How did O=C(C1CC1)N1CCc2cc(Br)c(S(=O)(=O)N3CCCCCC3)cc21 do in these assays?
AMA1-RON2 inh: -5%

What do the screens show for `COc1ccc(N2CCN(C(CNC(=O)COc3ccccc3)c3ccco3)CC2)cc1` (centres undefined)?
Pf growth 96h: 48%; AMA1-RON2 inh: -21%; Pf growth 48h: -11%; Sm TGR inh: -10%

What do the screens show for `Cc1ccc(N(CC(=O)NCc2ccco2)S(=O)(=O)c2ccccc2)cc1`?
Pf growth 96h: -87%; AMA1-RON2 inh: -15%; NS1 function inh: -11%; Pf growth 48h: 13µM*; Sm TGR inh: 25µM*

Results for Cc1ccc(C(=O)Nc2cc(-c3nc4ncccc4o3)ccc2C)c(C)c1 ?
Sm TGR inh: 3%

What do the screens show for `CN(C)S(=O)(=O)c1ccc(NC(=S)NC(=O)c2cccs2)cc1`?
Pf growth 96h: 9.3µM*; AMA1-RON2 inh: 93%; NS1 function inh: 6%; Pf growth 48h: 13%; Sm TGR inh: inconclusive

Results for CN(c1ccccc1)S(=O)(=O)c1ccc(NC(=O)c2cc(=O)c3ccccc3o2)cc1 ?
Sm TGR inh: 4%

What do the screens show for `NC(=O)[C@H]1CC2(CC(c3cccc(NC(=O)COc4ccc(Cl)cc4)c3)=NO2)CN1C(=O)Cc1ccc([N+](=O)[O-])cc1` (some centres undefined)?
Pf growth 96h: 12µM*; AMA1-RON2 inh: 0%; NS1 function inh: -37%; Pf growth 48h: 8.3µM*; Sm TGR inh: 3%

How did O=C(Nc1ccccc1)c1cc(S(=O)(=O)NCc2ccncc2)ccc1Cl do in these assays?
Pf growth 96h: 12µM*; AMA1-RON2 inh: 12%; NS1 function inh: -4%; Pf growth 48h: -6%; Sm TGR inh: -20%

Results for CCOc1ccc(-c2cc(C(=O)N3CCCC3)c3ccccc3n2)cc1 ?
Pf growth 96h: -3%; AMA1-RON2 inh: 9%; NS1 function inh: 9%; Pf growth 48h: 30%; Sm TGR inh: -1%

What do the screens show for `CCN1CCN(CCC(=O)Nc2cc(C)ccc2C)CC1`?
Pf growth 96h: inconclusive; AMA1-RON2 inh: 0%; NS1 function inh: 5%; Pf growth 48h: 52%; Sm TGR inh: -3%

How did Cc1c(C(=O)N2CCOCC2)c(S(=O)(=O)Nc2ccc(C(C)C)cc2)c(C)n1C do in these assays?
Pf growth 96h: 10µM*; AMA1-RON2 inh: -6%; NS1 function inh: -7%; Pf growth 48h: -17%; Sm TGR inh: -15%

Results for C#CCNC(=O)C1=C[C@@H](C2CCCCC2)[C@H](CCCO)[C@@H](OCC)O1 ?
Pf growth 96h: inconclusive; AMA1-RON2 inh: 9%; NS1 function inh: 4%; Pf growth 48h: inconclusive; Sm TGR inh: 40µM*

What do the screens show for `CCc1cc2ccc(C)cc2nc1SCC(=O)NNC(=O)c1ccco1`?
Pf growth 96h: 4.7µM*; AMA1-RON2 inh: 90%; NS1 function inh: 3%; Pf growth 48h: 17%; Sm TGR inh: 6%

Results for Cc1cc(Cl)cc(Cl)c1OCC(=O)NCc1ccco1 ?
Pf growth 96h: inconclusive; AMA1-RON2 inh: -5%; NS1 function inh: -33%; Pf growth 48h: 11%; Sm TGR inh: 40µM*

How did Oc1ccc(Cl)cc1Cc1ccccc1 do in these assays?
Pf growth 96h: 7.6µM*; AMA1-RON2 inh: 4%; Pf growth 48h: 11µM*

How did CCc1nc2ccc(C(=O)N3CCN(S(=O)(=O)CC)CC3)cn2c1N(CC)Cc1cccc(Br)c1 do in these assays?
AMA1-RON2 inh: -3%

What do the screens show for `CCOC(=O)c1cnc2ccc(Cl)cc2c1Nc1ccc(N2CCOCC2)cc1`?
Sm TGR inh: 4%

How did Cc1coc2cc3oc(=O)c(CCC(=O)N4C[C@H]5C[C@@H](C4)c4cccc(=O)n4C5)c(C)c3cc12 do in these assays?
Pf growth 96h: inconclusive; AMA1-RON2 inh: -7%; NS1 function inh: 1%; Pf growth 48h: inconclusive; Sm TGR inh: 6%

Results for CC(NC(=O)c1cc(-c2ccc3c(c2)OCO3)nc2ccccc12)C(C)(C)C (centres undefined) ?
Pf growth 96h: inconclusive; AMA1-RON2 inh: -1%; NS1 function inh: 3%; Sm TGR inh: -1%

What do the screens show for `Cc1cnc(NC(=O)CCNC(=O)c2ccc([N+](=O)[O-])cc2)s1`?
Pf growth 96h: -37%[5.75 µM]; AMA1-RON2 inh: -2%; NS1 function inh: 1%; Pf growth 48h: -37%[5.75 µM]; Sm TGR inh: -6%

Results for CC1CN(C2=NC(=O)/C(=C3/C(=O)N(Cc4ccc(F)cc4)c4ccccc43)S2)CC(C)O1 (centres undefined) ?
Pf growth 96h: 5.9µM*; AMA1-RON2 inh: -18%; NS1 function inh: 3%; Pf growth 48h: inconclusive; Sm TGR inh: -6%

Results for CC(=O)C1=C(C)OC(N)=C(C#N)C1c1ccco1 (centres undefined) ?
Pf growth 96h: inconclusive; AMA1-RON2 inh: 25%; NS1 function inh: 7%; Pf growth 48h: inconclusive; Sm TGR inh: 13µM*

What do the screens show for `Cc1c(CN(C)Cc2cn(C)nc2-c2ccccc2F)[nH]c2ccccc12`?
Pf growth 96h: 3.7µM*; AMA1-RON2 inh: -29%; NS1 function inh: 0%; Pf growth 48h: -9%; Sm TGR inh: -5%[57.1 µM]

Results for O=S(=O)(c1cc(Cl)ccc1Cl)n1ccnc1 ?
Pf growth 96h: 27%; AMA1-RON2 inh: 0%; NS1 function inh: 0%; Pf growth 48h: 0%; Sm TGR inh: 27%

How did O=C(Nc1ccc(-c2nc3ccccc3s2)cc1)c1cc(-n2cnnc2)ccc1Cl do in these assays?
Pf growth 96h: 7.4µM*; AMA1-RON2 inh: 10%; NS1 function inh: 19%; Pf growth 48h: 9.3µM*; Sm TGR inh: 7%

High-throughput results from PubChem BioAssay.
